Where “and” joins values, the source holds several entries; their conditions need not be identical. Equal values may be shown once. Inconclusive results are not listed. Calls of active or inactive are those of the source. Calls follow the shape of the dose curve; as a rule, active = well fitted curve in the direction sought with a large enough effect; inconclusive = small, poorly fitted or top-dose-only effect, or another doubt; inactive = no such curve, though single readings can be large; an effect the other way counts as inactive or inconclusive.
Key:
[1] = tested on: KB-3-1; assay: Cytotoxic Profiling of Annotated Libraries Using Quantitative High-Throughput Screening (AID 1296008); details: Five cell lines viability, CellTiter-Glo ATP luminescence, 48-72 h; max response: hits give low values; also: nearly all actives have a fitted effect of over 60% in size
In short: (§1)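 Cells exposed to compounds for 48 or 72 hr at 37 degrees Celsius. Viability read as ATP-coupled luminescence with CellTiter-Glo after 10 min at room temperature.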

[2] = tested on: NIH3T3; assay: as above; details: Five cell lines viability, CellTiter-Glo ATP luminescence, 48-72 h; max response: hits give low values
In short: as §1

[3] = tested on: HACAT; assay: qHTS assay to identify novel small-molecules to repurpose for Merkel cell carcinoma treatment (AID 1296009); details: MCC and control cell lines, CellTiter-Glo viability, 72 h; at 44.8 µM (top of the series) unless noted; also: nearly all actives have a fitted effect of over 60% in size
In short: (§2)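 Dose-response viability screen; 72 hr exposure at 37 degree celsius; CellTiter-Glo added, 10 min room temperature, luminescence read; RLUs scaled between no-cell and DMSO wells.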

[4] = tested on: MCC-13; assay: as above; details: MCC and control cell lines, CellTiter-Glo viability, 72 h; series mostly up to 46 µM
In short: as §2

[5] = tested on: MCC-26; assay: as above; details: MCC and control cell lines, CellTiter-Glo viability, 72 h; series mostly up to 46 µM
In short: as §2

[6] = tested on: MKL-1; assay: as above; details: MCC and control cell lines, CellTiter-Glo viability, 72 h; series mostly up to 46 µM
In short: as §2

[7] = tested on: MKL-2; assay: as above; details: MCC and control cell lines, CellTiter-Glo viability, 72 h; series mostly up to 46 µM
In short: as §2

[8] = tested on: NIH3T3; assay: as above; details: MCC and control cell lines, CellTiter-Glo viability, 72 h; at 44.8 µM (top of the series)
In short: as §2

[9] = tested on: UISO; assay: as above; details: MCC and control cell lines, CellTiter-Glo viability, 72 h; series mostly up to 46 µM
In short: as §2

[10] = tested on: WaGa; assay: as above; details: MCC and control cell lines, CellTiter-Glo viability, 72 h; series mostly up to 46 µM
In short: as §2

[11] = tested on: C33A; assay: Primary qHTS to identify gynecologic anti-cancer compounds using libraries of approved drugs and bioactive compounds (AID 1345084); details: Gynecologic cancer cell panel viability, ATPlite luminescence, 48 h; series mostly up to 57.5 µM; also: nearly all actives have a fitted effect of over 55% in size
In short: (§3)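 48 h compound exposure at 37 C, 5% CO2; five-point qHTS. ATPlite luminescence readout of cell ATP.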

[12] = tested on: CAOV3; assay: as above; details: Gynecologic cancer cell panel viability, ATPlite luminescence, 48 h; series mostly up to 57.5 µM
In short: as §3

[13] = tested on: CASKI; assay: as above; details: Gynecologic cancer cell panel viability, ATPlite luminescence, 48 h; series mostly up to 57.5 µM
In short: as §3

[14] = tested on: Es-2; assay: as above; details: Gynecologic cancer cell panel viability, ATPlite luminescence, 48 h; series mostly up to 57.5 µM
In short: as §3

[15] = tested on: HeLa; assay: as above; details: Gynecologic cancer cell panel viability, ATPlite luminescence, 48 h; series mostly up to 57.5 µM
In short: as §3

[16] = tested on: Hek293T; assay: as above; details: Gynecologic cancer cell panel viability, ATPlite luminescence, 48 h, control line for the selectivity index; series mostly up to 57.5 µM
In short: as §3

[17] = tested on: JEG-3; assay: as above; details: Gynecologic cancer cell panel viability, ATPlite luminescence, 48 h; series mostly up to 57.5 µM
In short: as §3

[18] = tested on: OV90; assay: as above; details: Gynecologic cancer cell panel viability, ATPlite luminescence, 48 h; series mostly up to 57.5 µM
In short: as §3

[19] = tested on: PA-1; assay: as above; details: Gynecologic cancer cell panel viability, ATPlite luminescence, 48 h; series mostly up to 57.5 µM
In short: as §3
% is scaled to controls: 0 for no effect and ±100 for the full control effect.

CCC(C(=O)OCCOCCN(CC)CC)c1ccccc1 (stereo not given)
inactive: max response [1] 16.3% | outcome [2] | outcome [3] | Potency [4] | Potency [5] | Potency [6] | Potency [7] | outcome [8] | Potency [9] | Potency [10] | Potency [11] | Potency [12] | Potency [13] | Potency [14] | Potency [15] | Potency [16] | Potency [17] | Potency [18] | Potency [19]

Cc1ccc(O)c([C@H](CCN(C(C)C)C(C)C)c2ccccc2)c1
inactive: max response [1] -10.6% | max response [2] -1.6% | outcome [3] | Potency [4] | Potency [5] | Potency [6] | Potency [7] | Potency [9] | Potency [11] | Potency [12] | Potency [13] | Potency [14] | Potency [15] | Potency [16] | Potency [19]

OC(C#CCN1CCCC1)(c1ccccc1)c1ccccc1
inactive: max response [1] 0.398% | max response [2] -3.64% | outcome [3] | Potency [4] | Potency [5] | Potency [6] | Potency [7] | Potency [9] | Potency [10] | Potency [11] | Potency [12] | Potency [13] | Potency [14] | Potency [15] | Potency [16] | Potency [17] | Potency [18] | Potency [19]

CC(C)[C@@H]1CC[C@@H](C)CC1=O
inactive: max response [1] -7.81% | max response [2] 4.81% | outcome [3] | Potency [4] | Potency [5] | Potency [6] | Potency [7] | Potency [9] | Potency [10] | Potency [11] | Potency [12] | Potency [13] | Potency [14] | Potency [15] | Potency [16] | Potency [17] | Potency [18] | Potency [19]

NC1CCN(c2nc3c(cc2F)c(=O)c(C(=O)O)cn3-c2ccc(F)cc2F)C1 (stereo not given)
inactive: max response [1] 1.57% | outcome [2] | outcome [3] | Potency [4] | Potency [5] | Potency [6] | Potency [7] | outcome [8] | Potency [9] | Potency [10] | Potency [11] | Potency [12] | Potency [13] | Potency [14] | Potency [15] | Potency [16] | Potency [17] | Potency [18] | Potency [19]

CN=C(N)NCCC[C@H](N)C(=O)O
inactive: max response [1] -24.2% and -3.13% and -1.75%

Cc1cccc(C)c1NC(=O)CN1CCCC1
inactive: max response [1] 8.28% | max response [2] 1.81% | outcome [3] | Potency [4] | Potency [5] | Potency [6] | Potency [7] | Potency [9] | Potency [10] | Potency [11] | Potency [12] | Potency [13] | Potency [14] | Potency [15] | Potency [16] | Potency [17] | Potency [18] | Potency [19]

CC(=O)Nc1ccc(S(=O)(=O)Nc2ccc([N+](=O)[O-])cc2)cc1
inactive: max response [1] 15% | max response [2] 3.15% | outcome [3] | Potency [4] | Potency [5] | Potency [6] | Potency [7] | Potency [9] | Potency [11] | Potency [12] | Potency [13] | Potency [14] | Potency [15] | Potency [16] | Potency [17] | Potency [18] | Potency [19]

COc1ccccc1N1CCN(CCCCNC(=O)c2ccc(-c3ccc(C(C)=O)cc3)cc2)CC1
inactive: max response [1] -4.38% | max response [2] -11% | outcome [3] | Potency [4] | Potency [5] | Potency [6] | Potency [7] | Potency [9] | Potency [10] | Potency [11] | Potency [12] | Potency [13] | Potency [14] | Potency [15] | Potency [16] | Potency [17] | Potency [18] | Potency [19]

NC(N)=NCc1cccc(I)c1
inactive: max response [1] 1.64% and -6.45%

CCOc1ccccc1OCCN[C@H](C)Cc1ccc(OC)c(S(N)(=O)=O)c1
inactive: max response [1] 4.78% | max response [2] 2.8% | outcome [3] | Potency [4] | Potency [5] | Potency [6] | Potency [7] | Potency [9] | Potency [10] | Potency [11] | Potency [12] | Potency [13] | Potency [14] | Potency [15] | Potency [16] | Potency [17] | Potency [19]

CCOC(=O)[C@H](CCc1ccccc1)N[C@@H](C)C(=O)N1[C@H](C(=O)O)C[C@@H]2CCC[C@@H]21
inactive: max response [1] 3.06% | max response [2] 0.794% | outcome [3] | Potency [4] | Potency [5] | Potency [6] | Potency [7] | Potency [9] | Potency [10] | Potency [11] | Potency [12] | Potency [13] | Potency [14] | Potency [15] | Potency [16] | Potency [17] | Potency [18] | Potency [19]

O=C(CN1CCN(Cc2ccc3c(c2)OCO3)CC1)N1c2ccccc2Sc2ccccc21
inactive: max response [1] 6.91% | outcome [2] | outcome [3] | Potency [4] | Potency [5] | Potency [6] | Potency [7] | outcome [8] | Potency [9] | Potency [10] | Potency [11] | Potency [12] | Potency [13] | Potency [14] | Potency [15] | Potency [16] | Potency [17] | Potency [18] | Potency [19]

CC[N+](C)(CC)CCOC(=O)C(O)(c1ccccc1)C1CCCCC1 (stereo not given)
inactive: max response [1] 5.15% | max response [2] -5.74% | outcome [3] | Potency [4] | Potency [5] | Potency [6] | Potency [7] | Potency [9] | Potency [10] | Potency [11] | Potency [12] | Potency [13] | Potency [14] | Potency [15] | Potency [16] | Potency [17] | Potency [18] | Potency [19]

CC(C)NCC(O)c1ccc2ccccc2c1 (stereo not given)
inactive: max response [1] -2.59% | outcome [2] | outcome [3] | Potency [4] | Potency [5] | Potency [6] | Potency [7] | outcome [8] | Potency [9] | Potency [10] | Potency [11] | Potency [12] | Potency [13] | Potency [14] | Potency [15] | Potency [16] | Potency [17] | Potency [18] | Potency [19]
